Sampled rows, rich in hits. Any-hit rate of the full collection: about 19%.
Pf growth 48h: inhibits P. falciparum growth in the first generation, 48 h; P. falciparum luciferase growth in erythrocytes, 48 h; Potency, µM (titrated, usually from 28.7 µM), without a hit: at the top dose activity change, negative = inhibition, hits mostly inhibitors; actives 5.9% (n = 310,000); AID 504832; note: potency is the fitted concentration of half-maximal effect; % is set by controls: 0 for no effect and ±100 for the full control effect
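Read-out is firefly luciferase luminescence from an integrated reporter in P. falciparum, so falling signal marks reduced parasite growth. Infected erythrocytes were at 2% hematocrit and 0.1% parasitemia (final) in Albumax-supplemented RPMI 1640.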
SARS PLP yeast: SARS-CoV PLP inhibition in yeast | S. cerevisiae expressing SARS-CoV PLpro, growth rescue | Potency, µM (titrated, usually from 32.9 µM), without a hit: at the highest dose activity, positive = growth rescue, usual class: activators | actives 0.19% (n = 330,000); calls by dose curve; note: potency is the fitted concentration of half-maximal effect; 0% is about no effect; nearly all actives have a fitted effect of over 55% in size
Shiga inhibitor: blocks Shiga toxin action in Vero cells. Vero cells, Shiga toxin protein synthesis inhibition reporter. inhibition, % at 38.7 µM. actives 9.2% (n = 290,000); in the data active = inhibition mostly above about 28%, no sharp cut-off; inactive = mostly below about 43%; note: 0% is about no effect
CHX counter: counter-screen hit for Shiga toxin inhibitors, cycloheximide. max response, %. AID 2314. actives 12% (n = 300,000). cell reporter, cycloheximide protein synthesis inhibition counterscreen; in the data active = max response mostly above about 13%, no sharp cut-off; inactive = mostly below about 14%; note: read at 38.3 µM for the half of the compounds with a filed dose; 0% is about no effect
Pf growth 96h: inhibits malaria parasite growth, 96 h. P. falciparum luciferase reporter growth, 96 h. Potency, µM (highest dose often 28.7 µM), for the others: at the top dose activity change, negative = inhibition, hits mostly inhibitors. actives 6.9% (n = 320,000). AID 504834; note: potency is the fitted concentration of half-maximal effect; % is set by controls: 0 for no effect and ±100 for the full control effect
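Compounds incubated with erythrocytes infected by luciferase-expressing P. falciparum (2% hematocrit, 0.05% parasitemia final) for 96 hours, 37 C in 5% CO2. Growth inhibition scored as decreased luciferase luminescence.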
AMA1-RON2 inh: inhibitors of Plasmodium falciparum AMA1-RON2 interaction; AID 720542; actives 0.2% (n = 360,000); AlphaScreen AMA1-biotinylated RON2 peptide binding; Potency, µM (titrated, usually from 58.2 µM), without a hit: at the top dose activity change, negative = inhibition, hits mostly inhibitors;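 note: potency is the fitted concentration of half-maximal effect; 0% = vehicle wells and -100% = peptide control; nearly all actives have a fitted effect of over 45% in size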
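AMA1 (3D7) with his tag at 25 nM final met compounds first, then biotinylated RON2 peptide at 25 nM; detection used donor plus acceptor beads, 10 µg/mL apiece, read by AlphaScreen after 30 min at room temperature.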
* marks the source's active call; other numbers are inactive results; i = inactive; ? = inconclusive; · = no result given; [ ] = remark or other dose. Unless noted, calls come from the whole dose curve; as a rule, active = well fitted curve in the direction sought with a large enough effect; inconclusive = small, poorly fitted or top-dose-only effect, or another doubt; inactive = no such curve, though single readings can be large; an effect the other way counts as inactive or inconclusive.

SMILES	Pf growth 48h	SARS PLP yeast	Shiga inhibitor	CHX counter	Pf growth 96h	AMA1-RON2 inh
COc1cc(C(=O)N[C@H](C(=O)NC(C)C23CC4CC(CC(C4)C2)C3)C(C)C)cc(OC)c1OC (some centres not stated)	·	3.8%	-13.3	-5.4	?	-4.8%
CC1(C(=O)Nc2ccc3c(c2)OCO3)CC1(Cl)Cl (configuration not stated)	19.9%	2.0%	28.9*	16.1*	24.2%	-6.6%
COc1cccc(NC(=O)c2ccncc2)c1	45.2%	-2.3%	37.5	3.1	19.2%	10.4%
COc1ccc(NC(=O)c2sc(=O)n(Cc3ccc4ccccc4c3)c2C)cc1OC	·	·	·	·	·	-4.3%
CCCCOc1ccc(NC(=O)c2cnc(C)cn2)cc1	·	-2.5%	53.7	13.2*	?	-19.8%
CCOC(=O)/C=C1/SCC(=O)N1CCOc1cccc(Br)c1	·	·	·	·	·	-4.0%
C[C@@H]1C[C@H]2[C@@H]3C[C@H](F)C4=CC(=O)C=C[C@]4(C)[C@@]3(Cl)[C@@H](O)C[C@]2(C)[C@H]1C(=O)COC(=O)C(C)(C)C	1.04µM*	·	·	·	1.0%	-5.2%
Cc1ccc(NC(=O)N(C)c2ccccc2)cc1	4.5%[0.00184 µM]	0.8%	48.0*	17.1*	?	-3.1%
O=C(C1c2ccccc2Oc2ccccc21)N1CCN(c2ccc(Cl)cc2)CC1	·	-1.0%	-15.0	-1.2	2.08µM*	-18.8%
Cc1ccc(C2c3[nH]c4ccccc4c3C[C@H]3C(=O)N(c4ccccc4C(=O)N4CCC(C(=O)O)CC4)C(=O)N23)cc1 (some centres not stated)	11.7µM*	-4.7%	-2.3	-4.8	5.86µM*	-2.1%
O=C(NCc1ccccc1)c1ccccc1	·	·	·	·	·	6.7%
COc1ccc(-c2cn3cccc(C)c3n2)cc1F	i	-2.8%	112.8*	57.4*	?	-2.2%
Cc1cccc(NC(=O)Cc2nc(-c3c[nH]c(C(=O)N4CCCC4)c3)cs2)c1	11.7µM*	-0.6%	·	·	?	6.8%
Cc1ccc(NC(=O)CCCCCNS(=O)(=O)c2ccc(C)cc2)cc1	?	-5.5%	3.3	-2.4	11.7µM*	1.5%[2.32 µM]
Cc1ccc(Cn2nnc3c(=O)[nH]c(C4CCN(C(=O)c5cccs5)CC4)nc32)cc1	13.1µM*	2.6%	6.7	-0.6	-0.5%[5.75 µM]	6.3%
C#CC[N+]1(CC#Cc2ccccc2)CCCC1	3.29µM*	2.0%	-4.4	-0.9	49.5%	-1.8%
CC(=O)c1ccc(Nc2nc(C(N)C(C)C)cs2)cc1 (configuration not stated)	·	·	·	·	·	86.1%
O=C(NCCc1ccc(Cl)cc1)Nc1ccc(Cl)cc1	-0.6%	-2.0%	43.5*	12.8	-15.6%	14.1%
CCN(CC)S(=O)(=O)c1cccc(NC2=NCC(C)S2)c1 (configuration not stated)	-25.8%	1.1%	41.7	11.9	3.1%	-7.7%
C=CC[C@H](CC(=O)N(CCO)Cc1ccccc1)C(=O)N[C@H](COC(=O)[C@@H](CC=C)Cc1ccc(F)cc1)Cc1ccccc1	·	0.3%	·	·	·	-4.2%
O=C(Nc1ccc2nc3n(c(=O)c2c1)CCCC3)c1cccc(F)c1	-0.3%	-0.4%	39.0*	41.9*	114.8%	-4.6%
CCN1C(=O)[C@@H]2[C@@H](c3ccc(-c4ccc(OC)cc4)cc3)N3CCC[C@@]3(C(=O)OC)[C@@H]2C1=O	9.28µM*	0.9%	·	·	11.7µM*	-28.5%
COc1cccc2sc(NN)nc12	-18.8%	-13.5%	-4.8	4.8	?	-5.8%
CCCOc1ccc(/C=N/Nc2ccccc2[N+](=O)[O-])c(O)c1	232.8%	-11.9%	73.7*	57.5*	14.3%	-16.4%
COc1cc2c(cc1OC)C1O[C@](c3ccsc3)(C2)Oc2c1c(=O)oc1ccc(F)cc21	1.51µM*	5.3%[6.58 µM]	i	15.5*	?	·
SMILES	Pf growth 48h	SARS PLP yeast	Shiga inhibitor	CHX counter	Pf growth 96h	AMA1-RON2 inh
CC(=O)c1ccc(NC(=O)CCc2c(C)nc3ncnn3c2C)cc1	19.1%	4.2%	61.3*	21.3*	68.1%	0.8%
COc1ccc2c(c1)OC[C@H]1[C@H]2N2C(=O)c3cc(C)ccc3NC(=O)[C@@]2(C)[C@H]1c1ccccc1	·	-1.3%	·	·	·	-1.2%
Cn1nc(-c2ccc(C(=O)NC3CCCCC3)cc2)c2ccccc2c1=O	5.22µM*	-1.8%	-8.7	-2.8	1.7%	-3.4%
O=c1c2cc(Cl)cc(Cl)c2nc2n1CCC2	2.4%	4.6%	-15.0	0.9	9.3%	0.3%
CC1(C(=O)NS(=O)(=O)c2cccc(F)c2)CCN1C(=O)c1ccccc1 (configuration not stated)	·	·	·	·	·	22.9%
CCn1c2ccccc2c2cc(CN3CCN(Cc4cc(OC)ccc4O)CC3)ccc21	1.17µM*	8.0%	24.8	8.3	52.7%	12.6µM*
Cc1cccc(C)c1NC(=O)CNC(=O)c1ccncc1	2.0%	0.9%	-3.9	1.1	24.3%	12.2%
O=C1OC/C(=C(/O)c2ccc(Cl)cc2)C1=O	11.7µM*	-2.7%	-4.4	7.1	-8.4%	-2.7%
Cc1cccc(-n2ncc3c2CCCC3NC(=O)CCN2Cc3ccccc3C2=O)c1C (configuration not stated)	?	3.2%	33.1	6.5	?	-10.6%
CS(=O)(=O)N(CCc1ccccc1)CC(=O)N1CCc2ccccc2C1	-2.2%	-0.2%	-10.8	-3.8	·	7.7%
CCCCCCC1/C(=N\NC(=O)c2ccccc2)CCC1C(=O)OC (configuration not stated)	·	0.1%	80.1*	35.0*	-16.2%	72.6%
O=C(O)c1ccc(N/N=C/c2cc(Br)cs2)cc1	186.6%	-5.1%	28.7	24.8*	-11.4%	-3.6%
O=C(O)CC(NC(=O)OCc1ccccc1)c1ccc(Br)cc1 (configuration not stated)	24.6%	-14.0%	-6.9	-2.7	·	7.5%
CCCN(CCC)CC(=O)Nc1cccc2c1OCO2	1.7%	2.6%	-19.4	-1.4	11.7µM*	6.5%
O=C(NC1C/C(=N/O)c2cc3c(cc21)OCO3)C(F)(F)F (configuration not stated)	0.0%	0.0%	-3.1	-3.5	9.5%	7.4%
O=C(NN1C(=O)c2ccccc2C1=O)c1ccncc1	10.8%	8.0%	7.1	-1.3	11.4%	18.4%
CCN(CC)C(=O)c1ccc(Nc2nnc(-c3ccc(O)cc3)c3ccccc23)cc1	?	4.8%	8.2	3.7	45.7%	2.0%
O=C(NN=C1CCC(=NNC(=O)c2ccccn2)CC1)c1ccccn1	93.7%	0.5%	51.2*	54.6*	1.8%	48.8%
CCn1ncc(Br)c1C(=O)Nc1ncc(C)s1	37.4%	-0.2%	68.9*	26.8	138.2%	13.0%
O=C(/C=C/c1ccco1)Nc1ccc(Oc2ccc(Cl)cc2)cc1	8.28µM*	-8.8%	0.2	-2.6	3.2%	-12.0%
COc1ccccc1-c1nnc(NC(C)=O)s1	196.3%	2.6%	49.1*	38.3*	7.38µM*	0.0%

High-throughput results from PubChem BioAssay.
